From PubChem
TTR transcr act – TTR transcription activation, primary screen; SH-SY5Y TTR promoter Gaussia luciferase, luminescence; 100% = recombinant luciferase protein wells; activation, % at 16.7 µM; hit rate 1.3% among 92,000; AID 1117267;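 active means activation above the mean of all tested compounds plus 3 SD, cut at about 9.5% in these data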;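 further: cells exposed to compounds for one day before reading; 0% = median of all test compound wells on the plate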
TTR inh HuH7 – HuH7 TTR transcription inhibition, counter-screen | inhibition, % at 16.7 µM | hit rate 4% among 1,100 | shares compounds with TTR transcr act | HuH7 TTR promoter-Gaussia luciferase reporter, luminescence | AID 1117279;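 active means average inhibition above the solvent-only control wells' mean plus 3 SD, cut at about 15% in these data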;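 further: 0% = cells with DMSO only and 100% = cells with inhibitor control FD; inhibitors lower well luminescence so higher value means more inhibition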
TTR up confirm – confirmation of human transthyretin transcription activators | SHSY5Y TTR promoter Gaussia luciferase, luminescence; 100% = purified Lucia enzyme wells, no cells | shares compounds with TTR transcr act | 1,100 tested, under 10 active | activation, % at 16.7 µM;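 active means mean activation above a set limit taken from the earlier primary screen, cut at about 11% in these data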;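 further: 0% = DMSO-treated cells and 100% = recombinant Lucia luciferase without cells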
* hit, by the source's call. The full list was thinned out, with hits kept by preference.

SMILES	TTR transcr act	others
COc1ccc(/C(C)=N/NC(=O)Cc2c(C)nc(C)[nH]c2=O)cc1	2
Cc1ccc2c(c1)COc1c3ccc(C(=O)NC(C)C)cc3nn1-2	-4
CCOC(CCNC(=O)c1cn(-c2cccc(C)n2)cn1)OCC	1
CCNc1nc(NC(C)CC)nc(Oc2ccc(OCC)nn2)n1 (centres undefined)	13*	TTR inh HuH7=-9;TTR up confirm=0
O=C(Nc1c(-c2ccc(C(F)(F)F)cc2)nc2ncccn12)c1ccccc1	0
O=C(/C=C\c1ccc2c(c1)OCO2)Nc1c2c(nn1-c1ccc(Cl)cc1)CSC2	-1
CCOC(=O)[C@@H](C)N(Cc1ccc(OC)cc1)S(=O)(=O)N(Cc1ccccc1)[C@H](C(=O)OC)C(C)C	-4
Clc1ccccc1OCc1nc(-c2ccc(Br)o2)no1	1
COC[C@H]1CCCN1c1cccc2c1S(=O)(=O)N(C1CC1)CC[C@@H](C)O2	-1
CC1(C)N=C(N)N=C(N)N1c1ccc(OCC(=O)N2CCOCC2)c(Cl)c1	0
Cc1ccc(NC(=O)[C@@H]2CCCN2S(=O)(=O)c2cccc3cccnc23)c(C)c1	1
CCCCn1nnnc1C1(C)CCC(=O)N1CC(F)(F)F (centres undefined)	0
CC(C)c1ccc(NC2CCCN(C(=O)c3cnc4ccccn4c3=O)C2)cc1 (centres undefined)	0
COC(=O)[C@]1(C)N[C@H](CN(C)S(=O)(=O)c2ccc(C)cc2)[C@@H]2C(=O)N(Cc3ccccc3)C(=O)[C@@H]21	1
CC(=O)c1ccc(N2C(=NC(=O)COc3ccccc3)SC3CS(=O)(=O)CC32)cc1 (centres undefined)	10*	TTR inh HuH7=-10;TTR up confirm=0
COc1ccc(CCn2c(=S)[nH]c3cc(C(=O)N4CCOCC4)ccc3c2=O)cc1OC	-1
Cc1ccc(C(=O)CC(Nc2ccc(F)cc2)c2ccccc2)cc1 (centres undefined)	2
CN(NC(=O)Nc1ccccc1)c1cnn(C)c(=O)c1Cl	0
Cn1c(=O)c2c(nc(NCc3ccc4c(c3)OCO4)n2Cc2ccc(F)cc2)n(C)c1=O	-3
CC(C)(C)OC(=O)CNC(=O)c1nc[nH]c1C(=O)N1CCN(c2ccccc2)CC1	3
Cn1c(SCc2cc(=O)[nH]c(C(C)(C)C)n2)nnc1C(F)(F)F	0
COc1cccc(NC(=O)Nc2c(-c3ccc(C(F)(F)F)cc3)nc3ncccn23)c1	-1
CN1CCN(C(=S)Nc2ccc(S(N)(=O)=O)cc2)CC1	11*	TTR inh HuH7=-9;TTR up confirm=0
Cc1ccc(C(=O)n2ccc3ccc(-c4ccc5ccn(Cc6ccccc6)c5c4)cc32)cc1	-1
Nn1c(-c2ccccc2)nc2ccccc2c1=O	3
SMILES	TTR transcr act	others
COc1ccc(-c2nc(NC(=O)Cn3c(=O)oc4ccccc43)sc2C)cc1	-2
COC(C(=O)NC1CC1)c1ccccc1 (centres undefined)	2
OCC1OC(n2nnc3ccccc32)C(O)C(O)C1O (centres undefined)	0
CCN1CCN(Cc2ccc(NC(=O)c3ccc(C)c(NC(=O)c4nccn4C)c3)cc2C(F)(F)F)CC1	11*	TTR inh HuH7=-15;TTR up confirm=0
Cc1ccccc1OCCn1c(S(=O)(=O)O)nc2c(N)ncnc21	9.9*	TTR inh HuH7=-16;TTR up confirm=0
O=c1ccncn1C1OC(CO)C(O)C1O (centres undefined)	13*	TTR inh HuH7=-11;TTR up confirm=1
CCN1C(=O)[C@H]2[C@H]3CN=C(SCc4ccc(Cl)cc4)N3[C@@](Cc3ccccc3)(C(=O)OC)[C@H]2C1=O	-2
O=C(Cc1ccccc1)c1c[nH]c(C(=O)NCc2ccncc2)c1	2
Cc1cc(C)c2c(N)c(C(=O)Nc3ncc(C)s3)sc2n1	3
Cc1ccc2c(c1)S(=O)(=O)c1ccc3ccccc3c1N2	0
Cc1ccc(S(=O)(=O)N(C)C)cc1NC(=O)CSc1ccc2c(c1)OCCO2	2
C[C@@H]1CN([C@@H](C)CO)C(=O)c2cccc(NS(C)(=O)=O)c2O[C@H]1CN(C)Cc1ccc(Oc2ccccc2)cc1	19*	TTR inh HuH7=5;TTR up confirm=0
O=C(CN1C(=O)NC2(CCCC2)C1=O)NC(c1ccccc1)c1ccccc1	-1
COc1cccc(CNC(=O)[C@@H]2CCCN2C(=O)[C@H]2CCCCN2C(=O)c2cccs2)c1	0
COc1ccccc1NC(=O)C(C)OC(=O)CCNS(=O)(=O)c1ccc(C)c(C)c1 (centres undefined)	-2
O=C(C[C@H]1C[C@@H]2c3cc(NC(=O)c4ccc5c(c4)OCO5)ccc3O[C@@H]2[C@H](CO)O1)NCc1cc(F)ccc1F	17*	TTR inh HuH7=-15;TTR up confirm=2
O=C(Nc1ccc(F)cc1)OCc1cn(Cc2ccc(F)cc2F)nn1	0
Cn1c(=O)c2c(ncn2CC(O)CNc2ccc(F)cc2)n(C)c1=O (centres undefined)	16*	TTR inh HuH7=-11;TTR up confirm=0
O=C1c2ccccc2C(=O)N1c1nccs1	0
O=C(Nn1cnnc1)c1ccc(Cl)cc1[N+](=O)[O-]	-1
CCN1C(=O)[C@H]2[C@@H](c3ccc(C)cc3)N[C@]3(CCCN(CCC(C)C)C3=O)[C@H]2C1=O	20*	TTR inh HuH7=-5;TTR up confirm=0
CC(C)(C)OC(=O)CNC(=O)c1[nH]cnc1C(=O)NCC(=O)OCc1ccccc1	0
C#CCNC(=O)C[C@H]1C[C@@]2(C(=O)OC)C(=C[C@H](COCc3ccccc3)O[C@@H]2C)N(CCc2ccc(OC)c(OC)c2)C1=O	2
CC(C)c1ccccc1NC(=O)CCCC(=O)O	1
C=CCN1C(=O)[C@H](CC(=O)NCC2CCCCC2)[C@@]2(C(=O)OCC)CCCC=C12	0
SMILES	TTR transcr act	others
CCCC1CCC2(CC1)CCC2OC(=O)Nc1ccc(C)cc1 (centres undefined)	-1
CN(CC(=O)Nc1ccccc1Br)C(=O)c1ccncc1	0
O=C(Nc1ccc2c(c1)Cc1ccccc1-2)NC1CCCCN(Cc2ccc(Cl)cc2)C1=O (centres undefined)	-1
COC(=O)c1ccccc1S(=O)(=O)Nc1ccc(OC)nc1	2
COCCCNC(=O)C[C@@H]1C[C@@]2(C(=O)OC)CCCCC=C2N(CCc2ccc(OC)c(OC)c2)C1=O	36*	TTR inh HuH7=-5;TTR up confirm=1
CC1(C)Oc2ccc3ccc(=O)oc3c2-c2cnoc21	-1
O=C(CN1CCN(Cc2ccc3c(c2)OCO3)CC1)Nc1ccc(F)cc1	1
CCCCC#CC(CC)NCc1ccc(OC)cc1OC (centres undefined)	2
CCOC(=O)CC1C(=O)NCCN1C(=O)Nc1ccccc1 (centres undefined)	18*	TTR inh HuH7=-5;TTR up confirm=-1
O=C(NN1C(=O)C2C3C=CC(C3)C2C1=O)c1ccccc1 (centres undefined)	0
COc1cccc(Cn2cc(COC(=O)NCC(C)C)nn2)c1	0
CCOC1=C2[C@@H](CN(S(=O)(=O)c3ccc(C)cc3)[C@H]2c2ccccc2F)[C@H]2C(=O)NC(=O)[C@H]2C1	-1
CCC(CC)C(=O)OCC(=O)C1(O)CCC2C3CCC4=CC(=O)CCC4(C)C3C(O)CC21C (centres undefined)	-3
CCNc1ncnc2c1cnn2C1CCCCO1 (centres undefined)	-1
CC1CCCC(NC(=O)COC(=O)c2cc3ccccc3oc2=O)C1C (centres undefined)	-1
O=C(COc1ccc(-n2cnnn2)cc1)Nc1ccc(F)cc1	6
CC(=O)N1CC(C)Sc2ccc(S(=O)(=O)NC(C)c3ccccc3)cc21 (centres undefined)	0
COc1ccccc1C(=O)NC1CCCCN(Cc2ccccc2C)C1=O (centres undefined)	0
Cn1c(CNC(=O)c2cccs2)n[nH]c1=S	0
